Screening data (PubChem)
rCAG RNA binder: r(CAG) repeat RNA binding. AID 651821. 1.3% of 370,000 active. TO-PRO-1 dye displacement fluorescence. inhibition, % at 3 µM;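 active = inhibition above the plate cutoff, the mean of all test compounds on that plate plus 3 SD, cut at about 35% in these data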;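 also: higher means more dye released from RNA so lower well fluorescence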
LEDGF integ inh: blocks HIV-1 LEDGF/p75-dependent DNA integration | TR-FRET IN-LEDGF/p75 DNA integration, Eu/Cy5 | inhibition, % at 3.7 µM | 0.64% of 370,000 active | AID 743269;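 active = inhibition above the screen-wide mean plus 3 SD, cut at about 13% in these data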;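 also: signal is the Cy5 over europium emission ratio at 671 and 618 nm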
PG9 binder: PG9 antibody binding by small molecule; AID 624416; TR-FRET gp120-PG9 antibody binding; inhibition, % at 6.7 µM; 0.43% of 360,000 active; in the data active = inhibition above about 8.5%
UHRF1 binding: human UHRF1 methylated DNA binding inhibitors; inhibition, % at 4.4 µM; Q96T88; 0.75% of 370,000 active; UHRF1 binding to methylated oligo, TR-FRET; in the data active = inhibition above about 21%;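 also: UHRF1 SRA domain binding a hemimethylated CpG hairpin DNA probe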
DNMT1 block: blocks human DNA methyltransferase DNMT1 | P26358 | DNMT1 molecular beacon, Hinp1I cleavage, fluorescence | inhibition (reported as % activation of signal), % at 10 µM | 0.83% of 360,000 active | AID 588458; in the data active = inhibition above about 50%
Target sequence (P26358 504-1616 limits assumed): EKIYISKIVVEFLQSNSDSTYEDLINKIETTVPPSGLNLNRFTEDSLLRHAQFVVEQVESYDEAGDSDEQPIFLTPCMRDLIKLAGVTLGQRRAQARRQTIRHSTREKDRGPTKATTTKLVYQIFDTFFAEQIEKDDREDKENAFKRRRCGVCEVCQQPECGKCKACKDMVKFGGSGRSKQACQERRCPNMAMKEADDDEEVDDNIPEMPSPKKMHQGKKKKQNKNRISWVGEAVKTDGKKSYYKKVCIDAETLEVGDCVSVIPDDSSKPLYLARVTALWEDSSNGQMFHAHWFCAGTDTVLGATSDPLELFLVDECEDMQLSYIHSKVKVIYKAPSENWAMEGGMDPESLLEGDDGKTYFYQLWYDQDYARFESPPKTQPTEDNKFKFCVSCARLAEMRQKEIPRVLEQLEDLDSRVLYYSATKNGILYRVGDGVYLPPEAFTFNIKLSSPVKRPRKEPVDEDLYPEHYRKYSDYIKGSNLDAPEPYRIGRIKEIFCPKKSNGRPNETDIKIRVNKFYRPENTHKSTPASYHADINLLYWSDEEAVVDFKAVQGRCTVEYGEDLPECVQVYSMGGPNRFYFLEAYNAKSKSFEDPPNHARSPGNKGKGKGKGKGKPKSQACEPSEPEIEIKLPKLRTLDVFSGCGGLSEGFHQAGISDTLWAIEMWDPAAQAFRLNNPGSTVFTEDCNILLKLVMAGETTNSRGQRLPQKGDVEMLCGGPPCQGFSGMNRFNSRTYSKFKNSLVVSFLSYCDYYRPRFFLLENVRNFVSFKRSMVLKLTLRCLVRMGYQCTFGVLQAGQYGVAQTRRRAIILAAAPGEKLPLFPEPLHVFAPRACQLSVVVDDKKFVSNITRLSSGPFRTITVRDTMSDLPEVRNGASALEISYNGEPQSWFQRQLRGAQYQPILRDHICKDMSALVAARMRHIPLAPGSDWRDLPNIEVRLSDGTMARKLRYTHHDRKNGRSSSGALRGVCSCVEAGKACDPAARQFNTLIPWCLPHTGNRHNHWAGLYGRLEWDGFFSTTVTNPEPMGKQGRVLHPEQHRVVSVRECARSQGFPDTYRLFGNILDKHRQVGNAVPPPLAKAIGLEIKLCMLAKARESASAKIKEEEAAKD
MBD2 DNA inh: MBD2-methylated oligo binding inhibition. 0.31% of 370,000 active. inhibition, % at 4.4 µM. TR-FRET, MBD2 binding to methylated oligonucleotide. AID 686964. Q9UBB5; in the data active = inhibition above about 13%
Beacon interf DR: beacon fluorescence artifact, dose response counter-screen; IC50, µM; 200 tested, under 10 active; shares compounds with DNMT1 block; molecular beacon fluorescence, spectral interference counter-screen; call rule not given here
DNMT1 confirm: DNMT1 inhibition confirmation, single concentration; DNMT1 molecular beacon HinP1I cleavage, fluorescence; shares compounds with DNMT1 block; inhibition, % at 10 µM; 8% of 2,300 active;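 active = average inhibition of at least 30% in the single-concentration confirmation test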
Beacon interf: shows spectral interference in the DNMT1 beacon assay. shares compounds with DNMT1 block. DNMT1 molecular beacon spectral interference counterscreen, fluorescence 485/520. activation (fluorescence interference), % at 10 µM. 1% of 2,300 active. AID 602387;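 active = activation of at least 30% at 10 µM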;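 also: DNMT1 catalytic domain with a HinP1I cleavage step and a FAM/dabcyl DNA beacon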
rCAG binder conf: r(CAG) RNA repeat binding, confirmation; shares compounds with rCAG RNA binder; TO-PRO-1 dye displacement fluorescence; inhibition, % at 3 µM; 70% of 4,300 active;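 active = inhibition above a per-plate cutoff, the mean inhibition of sample wells plus 3 SD, cut at about 35% in these data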;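 also: loss of TO-PRO-1 fluorescence as compound displaces dye from 1x1 AA loop RNA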
dCAG dye counter: DNA CAG dye complex inhibition counter-screen | inhibition, % at 3 µM | d(CAG) DNA oligo TO-PRO-1 dye displacement, fluorescence | shares compounds with rCAG RNA binder | 94% of 4,300 active;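 active = inhibition above its plate's cutoff, the mean test-well inhibition plus 3 SD, cut at about 4.8% in these data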;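 also: hits displace the dye from DNA and so lower well fluorescence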
dCAG dye DR: disrupts DNA CAG TO-PRO-1 complex in dose response. shares compounds with rCAG RNA binder. IC50, µM. DNA CAG/GTC duplex TO-PRO-1 dye displacement fluorescence. 20% of 250 active; in the data active = IC50 below about 10 µM
Of the large screens only hits and unclear results are named; the others gave an inactive call (follow-up assays come after a bar, where shown). Only some compounds are listed: those with a hit (about 3.5% of all), similar ones and a draw of the others.

O=C(Nc1cccc(Oc2ccc(C(=O)O)c(C(=O)O)c2)c1)c1ccc(-c2ccccc2)cc1	rCAG RNA binder 58, DNMT1 block 53 | DNMT1 confirm inactive | Beacon interf inactive | rCAG binder conf 53 | dCAG dye counter 19
CCOC(=O)C1C(=O)C(=O)N(C2CCCCC2)C1C(=O)OCC (stereo unspecified)	none
CCCCCCc1c(C)c2ccc(OCC(=O)N[C@@H](Cc3ccccc3)C(=O)O)cc2oc1=O	rCAG RNA binder 46, DNMT1 block 61 | DNMT1 confirm inactive | Beacon interf inactive | rCAG binder conf 76 | dCAG dye counter 31 | dCAG dye DR inactive
CCCCNS(=O)(=O)c1ccc(Br)cc1N1CCC[C@H]1CO	none
CC(/C=C1\SC(=S)N(c2ccc(C(=O)O)cc2)C1=O)=C\c1ccccc1	rCAG RNA binder 55, DNMT1 block 110 | DNMT1 confirm inactive | Beacon interf inactive | rCAG binder conf 84 | dCAG dye counter 52
O=C1CC[C@@H]2C[C@@]3(C[C@@H]4CCN1[C@H]24)Nc1cc([N+](=O)[O-])ccc1NC3=NCc1ccccc1	none
CC(O)(c1ccccc1)c1nc(/C=C/c2ccccc2)cs1 (stereo unspecified)	none
Cc1ccc(OCC(=O)Nc2nnc(S(=O)(=O)N3CCCCC3)s2)cc1	rCAG RNA binder 50, DNMT1 block 89 | DNMT1 confirm inactive | Beacon interf inactive | rCAG binder conf 41 | dCAG dye counter 18
O=C(Nc1ccc2c3c(cccc13)CC2)c1ccccc1	none
COc1ccc2nc(NC(=O)CSc3nc(C)cc(=O)[nH]3)sc2c1	none
CN1C(=O)C(=C2CCCCCC2)SC1=S	none
O=[N+]([O-])c1cc(Cl)ccc1N1CCN(c2cccc(C(F)(F)F)c2)CC1	none
OC(c1cccc(Cl)c1)c1nc(/C=C/c2ccc(C(F)(F)F)cc2)cs1 (stereo unspecified)	none
O=C(CCN1C(=O)/C(=C\C=C\c2ccccc2)SC1=S)Nc1ccccc1C(=O)O	rCAG RNA binder 42, DNMT1 block 75 | DNMT1 confirm inactive | Beacon interf inactive | rCAG binder conf 88 | dCAG dye counter 57
CCOC(=O)C1=C(C)N=c2s/c(=C/c3ccc(OCC(=O)O)c(OC)c3)c(=O)n2C1c1ccc(Cl)cc1 (stereo unspecified)	rCAG RNA binder 44, DNMT1 block 58 | Beacon interf DR inactive | DNMT1 confirm 59 | Beacon interf inactive | rCAG binder conf 54 | dCAG dye counter 16
COc1ccc(NS(=O)(=O)c2cccc(C(=O)NNC(=O)c3ccc(NC(C)=O)cc3)c2)cc1	none
Cc1cn2c(N)c(/C=C3\C=Nc4ccccc43)c(=O)nc2s1	none
Cc1cc(=O)oc2c3c(cc(OCC(=O)NC(Cc4ccc(Cl)cc4)C(=O)O)c12)OC(C)(C)CC3 (stereo unspecified)	rCAG RNA binder 46, DNMT1 block 98 | DNMT1 confirm inactive | Beacon interf inactive | rCAG binder conf 53 | dCAG dye counter 17
Cc1cc(N)n(-c2ccc(Oc3ccccc3)c(S(=O)(=O)O)c2)n1	rCAG RNA binder 59 | DNMT1 confirm inactive | Beacon interf inactive | rCAG binder conf 42 | dCAG dye counter 9.7
COC(=O)c1ccccc1NC(=O)CNCCc1ccc(OC)c(OC)c1	none
CC1=C(C(=O)OC(C)C)C(c2ccc(Cl)cc2)n2c(sc(=Cc3ccc(OCC(=O)O)cc3)c2=O)=N1 (stereo unspecified)	rCAG RNA binder 42, DNMT1 block 104 | Beacon interf DR inactive | DNMT1 confirm 105 | Beacon interf inactive | rCAG binder conf 64 | dCAG dye counter 30 | dCAG dye DR inactive
O=C(Nc1nccs1)c1cc(-c2ccco2)nc2ccccc12	rCAG RNA binder 38, DNMT1 block 55 | DNMT1 confirm inactive | Beacon interf inactive | rCAG binder conf inactive | dCAG dye counter 17
Cc1ccc(-n2cccc2/C=C2/C(=N)N3C(=NC2=O)SN=C3S(C)(=O)=O)cc1Cl	rCAG RNA binder 89, DNMT1 block 84 | Beacon interf DR inactive | DNMT1 confirm 37 | Beacon interf inactive | rCAG binder conf 92 | dCAG dye counter 73
CSc1nc(SCCO)c2sc3nc(-c4ccco4)c4c(c3c2n1)CC(C)(C)OC4	rCAG RNA binder 39, DNMT1 block 98 | DNMT1 confirm inactive | Beacon interf inactive | rCAG binder conf 39 | dCAG dye counter 20
CC(=O)N1CCN(c2ccc(NCc3ccccc3)cc2)CC1	none
Cc1ccc(O)c(C(C)c2c[nH]c3ccccc23)c1 (stereo unspecified)	none (no result: PG9 binder, DNMT1 block)
COc1ccc(/C=C2/C(=O)N(c3nc4ccccc4s3)N=C2CSc2ccc(Cl)cc2)cc1	rCAG RNA binder 71, DNMT1 block 65 | Beacon interf DR inactive | DNMT1 confirm 54 | Beacon interf inactive | rCAG binder conf 72 | dCAG dye counter 51
Cc1cc(NC(=O)CSc2sc3c(O)cc(=O)[nH]c3c2C#N)ccc1Br	rCAG RNA binder 51, DNMT1 block 61 | DNMT1 confirm inactive | Beacon interf inactive | rCAG binder conf 59 | dCAG dye counter 32
COCCCn1c(SCC(=O)Nc2ccc(C)cc2)nc2ccccc2c1=O	none
CCCCNc1ccc2c(c1)OC[C@H](Cc1ccccc1)NS2(=O)=O	none (no result: DNMT1 block)
CC1CCCCC1NC(=O)COC(=O)c1c2c(nc3ccccc13)/C(=C/c1ccco1)CC2 (stereo unspecified)	rCAG RNA binder 53, DNMT1 block 95 | DNMT1 confirm inactive | Beacon interf inactive | rCAG binder conf 51 | dCAG dye counter 28
COc1ccc(C(N)c2csc(Nc3nncc4ccccc34)n2)cc1 (stereo unspecified)	none
CCC(C)n1c(NC(=O)c2ccccc2)c(C#N)c2nc3ccccc3nc21 (stereo unspecified)	rCAG RNA binder 38, LEDGF integ inh 28, DNMT1 block 73 | DNMT1 confirm inactive | Beacon interf inactive | rCAG binder conf 68 | dCAG dye counter 31
